This is a sample that favours compounds with a hit; in the whole collection about 2.5% have one here.
PAX8 reporter: PAX8 transcriptional activity inhibition; hit rate 1.2% among 360,000; RMG-I TPO-luciferase reporter, SteadyGlo, 24 h; AID 652154; inhibition, % at 12.6 µM;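 active = mean replicate inhibition at least 60% with every replicate also reaching 60%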;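 note: luciferase light reporting Pax8 driven TPO promoter activity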
CFTR F508del cor: correctors of CFTR F508del function in bronchial epithelial cells | hit rate 0.36% among 350,000 | activity (quench increase), % at 7.58 µM | AID 720511 | CFBE cells, YFP halide quenching; stimulated with forskolin plus potentiator P3; % fluorescence drop versus neutral controls;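 active = mean added fluorescence quench of at least 8% versus neutral control, with both replicates also reaching 8%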;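 note: cells transiently co-express mutant CFTR-F508del with the halide-sensitive YFP; corrector assay measuring rescue of mutant channel to the surface after 24 h compound exposure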
EWS-Fli inh: inhibitors of EWS/Fli oncoprotein transcriptional activity | A673 NR0B1-luciferase reporter, viability-normalised | hit rate 0.67% among 350,000 | inhibition, % at 12.6 µM;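 active = mean inhibition of at least 50% after viability correction, with every replicate also passing that limit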;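 note: firefly luciferase signal divided by Alamar Blue viability fluorescence both relative to DMSO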
FXN GAA850 act: increases GAA850 frataxin promoter reporter activity | HEK293 lucGAA850 FXN promoter luciferase reporter, 24 h; percent of 10 µM SAHA response | activation, % at 6 µM | hit rate 0.56% among 360,000 | AID 540364;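 active = activation above the average of all compounds screened plus 3 SD, cutoff fixed separately per campaign, cut at about 7.5% in these data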
Env fusion inh: HIV envelope-mediated fusion inhibition; HeLa-JRFL Env/CEM21 cell fusion, luciferase; inhibition, % at 12.3 µM; hit rate 1.1% among 360,000;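 active = mean replicate inhibition score of at least 50 and every replicate individually at or above 50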
Each line names hits and unclear results; the compound was inactive in the other large screens; [ ] = remark or other dose.

CN(C)C(=O)c1cccc(-c2ccc3c(c2)[C@H]2[C@H](CCN2Cc2nccs2)[C@@H](CO)N3)c1	none (no result: FXN GAA850 act, Env fusion inh)
CCCC(=O)Nc1ccc2c(c1)C(=O)N(C)C[C@@H](OC)[C@H](C)CN(C(=O)CN1CCOCC1)[C@H](C)CO2	CFTR F508del cor 8.4 (no result: FXN GAA850 act)
O=C(C[C@H]1CC[C@@H]2[C@H](COC[C@H](O)CN2S(=O)(=O)c2ccccc2)O1)Nc1ccc(-c2ccccc2)cc1	PAX8 reporter 63 (no result: FXN GAA850 act, Env fusion inh)
COc1cc(C(=O)N/N=C(\c2ccccc2)c2ccccn2)cc(OC)c1OC	PAX8 reporter 72, CFTR F508del cor 12
COc1ccccc1CNC(=O)C[C@H]1CC[C@H]2[C@@H](COC[C@H](O)CN2Cc2cccc(-c3ccncc3)c2)O1	none (no result: FXN GAA850 act)
COc1ccc(S(=O)(=O)N2CCCCC2)cc1NC(=O)CCCOc1ccc(C)cc1	Env fusion inh 70.5
CC(C)NC(=O)Nc1ccc2c(c1)C(=O)N([C@@H](C)CO)C[C@H](C)[C@@H](CN(C)C(=O)Nc1cccc3ccccc13)O2	none (no result: EWS-Fli inh, FXN GAA850 act)
CC(=O)N1CCN(C(=O)c2cc(C)nc3ccccc23)CC1	none
Cc1ccc2c(c1C)-c1c(ccc(C)c1C)C(=O)C2=O	PAX8 reporter 93, EWS-Fli inh 59
O=C(OCC12CC3CC(CC(C3)C1)C2)c1ccc(NCc2cc(O)ccc2O)cc1	EWS-Fli inh 56.3
COc1ccc2c3c([nH]c2c1)[C@H](CO)N(C(=O)Nc1cccc(F)c1)CC31CN(S(=O)(=O)c2cccc(C)c2)C1	Env fusion inh 75.2[16.7 µM] (no result: PAX8 reporter, FXN GAA850 act)
COc1ccc([C@@H]2[C@@H]3C(=O)N(C(C)(C)C)C(=O)[C@@H]3[C@]3(C)C(=O)N(c4cccc(Cl)c4)C(=O)N23)cc1	Env fusion inh 61
O=C(Nc1cccc(F)c1)N1CC(=O)N2[C@H](CO)[C@H](c3ccc(-c4ccc(F)cc4)cc3)[C@@H]2C1	none (no result: FXN GAA850 act, Env fusion inh)
COCC(=O)Nc1ccc2c(c1)[C@@H]1C[C@@H](CC(=O)NC3CCCC3)O[C@H](CO)[C@@H]1O2	none (no result: FXN GAA850 act)
Oc1c(Cl)cc(CN2CCOCC2)c2cccnc12	PAX8 reporter 103, CFTR F508del cor 27 (no result: Env fusion inh)
COc1ccc(S(=O)(=O)N2CCCCC2)cc1NC(=O)c1ccccc1	none
O=C1c2ccccc2-c2nnc(-c3ccc(F)cc3)cc21	none
COc1ccc(C(NC(=O)c2cc(OC)ccc2OC)c2ccccc2)cc1 (stereo not drawn)	none
Cn1cnc(S(=O)(=O)N2[C@@H]3CNC[C@H]2C3c2ccc(-c3ccccc3)cc2)c1 (stereo partly drawn)	none (no result: FXN GAA850 act, Env fusion inh)
O=C(c1cccc(F)c1)N1C[C@H]2[C@@H](c3ccccc31)[C@@H](CO)N2C(=O)C1CCCCC1	none (no result: FXN GAA850 act, Env fusion inh)
O=C(/C=C/c1ccccc1Cl)N1CCOCC1	none
CO[C@H]1CN(C)C(=O)c2cc(NC(=O)c3ccno3)ccc2OC[C@H](C)NC[C@@H]1C	none (no result: FXN GAA850 act)
CC(C)C(NS(=O)(=O)c1ccc2c(c1)C(C)(C)C(=O)N2C)C(=O)NCc1ccccc1Cl (stereo not drawn)	Env fusion inh 62
CNC[C@H](CC1CCCCC1)NC[C@H](Cc1ccccc1)NCCC12CC3CC(CC(C3)C1)C2	PAX8 reporter 77, Env fusion inh 93
CC(C)N(CC(=O)Nc1ccc(Cl)cc1C(F)(F)F)C(=O)CCl	PAX8 reporter 92
O=C(C[C@H]1CC[C@@H]2[C@H](COC[C@@H](O)CN2S(=O)(=O)c2ccccc2)O1)Nc1ccc(-c2ccccc2)cc1	CFTR F508del cor 8.3 (no result: FXN GAA850 act, Env fusion inh)
COc1ccc(C(NC(=O)c2c(F)c(F)c(F)c(F)c2F)c2ccccc2)cc1 (stereo not drawn)	EWS-Fli inh 62 (no result: CFTR F508del cor)
O=C(CCc1ccccc1)NCC(c1ccco1)N1CCc2ccccc21 (stereo not drawn)	CFTR F508del cor 14.3, EWS-Fli inh inconclusive
C[C@@H]1CCCCO[C@H](CN(C)CC2CCCCC2)[C@H](C)CN([C@@H](C)CO)C(=O)c2cc(NC(=O)Nc3ccccc3)ccc2O1	PAX8 reporter 78 (no result: FXN GAA850 act)
CCN(C[C@H]1N[C@@](C)(C(=O)OC)[C@H]2C(=O)N(C)C(=O)[C@@H]12)C(=O)Nc1ccccc1	none
c1ccc(CN2CCN(C(c3ccccc3)c3ccccc3)CC2)cc1	none
Cn1cc(/C=N/n2cnc3scc(-c4ccc(Cl)cc4)c3c2=O)c2ccccc21	PAX8 reporter 65 (no result: CFTR F508del cor, EWS-Fli inh)
Cc1ccc(S(=O)(=O)Nc2ccc3c(c2)C(=O)N([C@@H](C)CO)C[C@H](C)[C@@H](CN(C)C(=O)Nc2cccc4ccccc24)OCCCC[C@@H](C)O3)cc1	PAX8 reporter 80.5 (no result: FXN GAA850 act)
COc1ccc(N2Cc3ccccc3C2=O)cc1	none
CN1C2CCC1/C(=C\c1ccc(F)cc1)C(=O)/C2=C/c1ccc(F)cc1	none (no result: CFTR F508del cor, EWS-Fli inh)
COC(=O)Nc1ccc(S(=O)(=O)N2CCCc3ccccc32)cc1	Env fusion inh 59.0 (no result: PAX8 reporter, CFTR F508del cor, EWS-Fli inh)
COc1ccc2c(c1)C(SCC(=O)NCCc1ccc(Cl)cc1)CC(C)(C)O2 (stereo not drawn)	Env fusion inh 62.6
COc1ccc(S(=O)(=O)Nc2cccc3c2O[C@H](CN(C)S(C)(=O)=O)[C@H](C)CN([C@@H](C)CO)C3=O)cc1	none (no result: PAX8 reporter, FXN GAA850 act)
Cc1cccc(NC(=S)N=Nc2c(O)n(C)c3ccc(S(=O)(=O)N4CCOCC4)cc23)c1	Env fusion inh 58 (no result: PAX8 reporter)
COc1ccc(S(=O)(=O)N2CCCCCC2)cc1NC(=O)CN(C)Cc1ccc2c(c1)OCO2	Env fusion inh 58.2
CCC(=O)N1[C@H](CO)[C@H]2c3ccccc3N(C(=O)c3cnccn3)C[C@H]21	none (no result: FXN GAA850 act, Env fusion inh)
O=C(c1ccco1)N1N=C(c2ccc(Cl)cc2)CC1(O)C(F)(F)F (stereo not drawn)	none
CO[C@@H]1CN(C)C(=O)c2cc(NC(=O)Cc3ccccc3)ccc2OC[C@@H](C)N(C(C)=O)C[C@H]1C	none (no result: FXN GAA850 act)
CCCn1c(SCC(=O)Nc2nnc(C(C)C)s2)nc2c1c(=O)n(C)c(=O)n2C	none (no result: CFTR F508del cor, EWS-Fli inh)
COc1cc2c(c(OC)c1OC)-c1ccc(NC(=O)c3ccc(F)cc3)c(=O)cc1[C@@H](NC(C)=O)CC2	none
Cc1ccccc1OCC(=O)Nc1cccc(C(=O)O)c1	PAX8 reporter 93.4, EWS-Fli inh 82.6, Env fusion inh 76.0
COc1ccccc1NC(=O)N[C@H]1C=C[C@@H](CC(=O)N[C@H](C)c2ccccc2)O[C@H]1CO	Env fusion inh 94[16.7 µM] (no result: FXN GAA850 act)
CC(O)CC(=O)OC[C@]12CC[C@H]3[C@@](C)(CC[C@H]4C(C)(C)CCC[C@]34C)[C@@H]1CC(C1=CC(=O)OC1O)O2 (stereo partly drawn)	EWS-Fli inh 59.2 (no result: PAX8 reporter, Env fusion inh)
COCc1c(C#N)c(NCCc2ccccc2)nc(C)c1[N+](=O)[O-]	none (no result: CFTR F508del cor)
Cc1ccc(N2C(=O)CC(c3ccsc3)C3=C2CC(C)(C)CC3=O)cc1 (stereo not drawn)	Env fusion inh 107.5 (no result: CFTR F508del cor, EWS-Fli inh)
